Consider one sequence from paper PMC7862700, “An all-to-all approach to the identification of sequence-specific readers for epigenetic DNA modifications on cytosine”.

Holding throughout (experiment): DAPPL (digital affinity profiling via proximity ligation, sequencing); 10 mM Tris-HCl pH 7.5, 50 mM NaCl, 1 mM DTT, 4% glycerol, room temperature, 30 min; GST-TFs on glutathione beads, 16-mer random dsDNA library, 0.1% formaldehyde crosslink after washing; high values mean tight binding
The target in assay [1] is T1, FEV (Homo sapiens, UniProt Q99581 1-238).
T1 sequence: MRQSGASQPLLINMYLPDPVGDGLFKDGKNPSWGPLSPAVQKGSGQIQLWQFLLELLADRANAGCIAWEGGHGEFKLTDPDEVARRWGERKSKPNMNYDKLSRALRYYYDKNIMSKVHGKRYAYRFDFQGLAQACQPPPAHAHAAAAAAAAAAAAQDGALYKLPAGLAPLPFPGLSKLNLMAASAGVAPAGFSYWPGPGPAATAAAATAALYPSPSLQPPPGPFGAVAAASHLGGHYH
The settings on record: protein: recombinant; tags: N-terminal GST; dsDNA, one strand shown. In short, it runs like this: (§1)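 Beads coated with glutathione captured GST-fused human transcription factors that had been expressed in yeast, and the factors were then given DNA barcodes and pooled with a tag-only sample. The pools were incubated with 200 nmole of a random double-stranded 16-mer DNA library in Tris/NaCl/DTT/glycerol buffer for 30 min at room temperature, washed, crosslinked with 0.1% formaldehyde and proximity-ligated with BsaI/T4 ligase at 37 °C for 1 h. PCR amplification and Illumina NextSeq500 sequencing came last. Binding signal is each hexamer's read frequency for a factor divided by its frequency for the tag-only sample.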

Assay [2] has as its target ETV5 (Homo sapiens, UniProt P41161 1-510). As to conditions: protein: recombinant; tags: N-terminal GST; dsDNA, one strand shown. Put shortly:
as §1

In assay [3] the target is HSF1 (Homo sapiens, UniProt Q00613 1-529). The settings on record: protein: recombinant; tags: N-terminal GST; chain copies: 3; dsDNA, one strand shown. Put shortly:
as §1

The target of assay [4] is T2, SPIC (Homo sapiens, UniProt Q8N5J4 1-248).
T2 sequence: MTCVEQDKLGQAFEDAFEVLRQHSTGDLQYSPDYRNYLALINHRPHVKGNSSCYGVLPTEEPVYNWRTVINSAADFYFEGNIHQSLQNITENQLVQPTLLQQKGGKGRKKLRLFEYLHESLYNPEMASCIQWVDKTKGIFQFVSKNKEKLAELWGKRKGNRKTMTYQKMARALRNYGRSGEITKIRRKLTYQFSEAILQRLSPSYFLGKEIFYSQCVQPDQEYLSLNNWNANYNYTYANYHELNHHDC
As to conditions: protein: recombinant; tags: N-terminal GST; dsDNA, one strand shown. Put shortly:
as §1

Assay [5] addresses ELF4 (Homo sapiens, UniProt Q99607 1-663). As to conditions: protein: recombinant; tags: N-terminal GST; dsDNA, one strand shown. Put shortly:
as §1

Assay [6] addresses T3, ELK4 (Homo sapiens, UniProt P28324-2 1-405).
T3 sequence: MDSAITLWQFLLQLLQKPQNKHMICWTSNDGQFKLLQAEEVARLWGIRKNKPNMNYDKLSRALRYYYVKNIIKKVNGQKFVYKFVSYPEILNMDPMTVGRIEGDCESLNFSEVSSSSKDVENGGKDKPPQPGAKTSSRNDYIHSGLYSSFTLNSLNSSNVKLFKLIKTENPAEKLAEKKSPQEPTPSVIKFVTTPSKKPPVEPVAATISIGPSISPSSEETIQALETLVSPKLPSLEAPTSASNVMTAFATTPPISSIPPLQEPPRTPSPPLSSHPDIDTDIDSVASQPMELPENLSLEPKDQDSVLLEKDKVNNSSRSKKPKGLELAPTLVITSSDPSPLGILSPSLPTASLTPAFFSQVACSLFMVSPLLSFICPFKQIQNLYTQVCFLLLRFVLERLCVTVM
The settings on record: protein: recombinant; tags: N-terminal GST; dsDNA, one strand shown. In short, it runs like this: as §1

In assay [7] the target is T4, ETV2 (Homo sapiens, UniProt O00321 1-342).
T4 sequence: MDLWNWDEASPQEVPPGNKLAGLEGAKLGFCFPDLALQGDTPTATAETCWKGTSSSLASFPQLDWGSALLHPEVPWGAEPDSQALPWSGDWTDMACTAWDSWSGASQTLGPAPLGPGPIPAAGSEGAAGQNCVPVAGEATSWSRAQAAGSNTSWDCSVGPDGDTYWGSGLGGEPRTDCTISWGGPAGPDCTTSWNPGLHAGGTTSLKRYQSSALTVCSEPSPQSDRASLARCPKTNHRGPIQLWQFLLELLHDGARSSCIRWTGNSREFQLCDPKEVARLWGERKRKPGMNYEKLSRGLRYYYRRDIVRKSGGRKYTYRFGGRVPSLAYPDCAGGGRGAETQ
As to conditions: protein: recombinant; tags: N-terminal GST; dsDNA, one strand shown. Put shortly: as §1

Assay [8] deals with T5, ELF3 (Homo sapiens, UniProt P78545 1-371).
T5 sequence: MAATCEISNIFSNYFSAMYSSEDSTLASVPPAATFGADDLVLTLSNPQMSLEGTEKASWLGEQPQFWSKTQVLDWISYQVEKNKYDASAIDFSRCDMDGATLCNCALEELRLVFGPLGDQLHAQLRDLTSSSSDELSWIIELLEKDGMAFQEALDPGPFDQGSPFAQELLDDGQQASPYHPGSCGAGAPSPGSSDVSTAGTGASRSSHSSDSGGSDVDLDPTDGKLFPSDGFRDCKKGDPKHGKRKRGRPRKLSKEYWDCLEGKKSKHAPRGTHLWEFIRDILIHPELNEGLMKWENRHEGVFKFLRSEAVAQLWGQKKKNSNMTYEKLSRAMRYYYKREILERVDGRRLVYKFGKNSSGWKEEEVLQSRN
As to conditions: protein: recombinant; tags: N-terminal GST; dsDNA, one strand shown. In short, it runs like this: as §1

The target in assay [9] is CRX (Homo sapiens, UniProt O43186 1-299). As to conditions: protein: recombinant; tags: N-terminal GST; dsDNA, one strand shown. Put shortly:
as §1

The target in assay [10] is ETV1 (Homo sapiens, UniProt P50549 1-477). The settings on record: protein: recombinant; tags: N-terminal GST; dsDNA, one strand shown. Put shortly: as §1
The target in assay [11] is T6, ERF (Homo sapiens, UniProt P50548 1-548).
T6 sequence: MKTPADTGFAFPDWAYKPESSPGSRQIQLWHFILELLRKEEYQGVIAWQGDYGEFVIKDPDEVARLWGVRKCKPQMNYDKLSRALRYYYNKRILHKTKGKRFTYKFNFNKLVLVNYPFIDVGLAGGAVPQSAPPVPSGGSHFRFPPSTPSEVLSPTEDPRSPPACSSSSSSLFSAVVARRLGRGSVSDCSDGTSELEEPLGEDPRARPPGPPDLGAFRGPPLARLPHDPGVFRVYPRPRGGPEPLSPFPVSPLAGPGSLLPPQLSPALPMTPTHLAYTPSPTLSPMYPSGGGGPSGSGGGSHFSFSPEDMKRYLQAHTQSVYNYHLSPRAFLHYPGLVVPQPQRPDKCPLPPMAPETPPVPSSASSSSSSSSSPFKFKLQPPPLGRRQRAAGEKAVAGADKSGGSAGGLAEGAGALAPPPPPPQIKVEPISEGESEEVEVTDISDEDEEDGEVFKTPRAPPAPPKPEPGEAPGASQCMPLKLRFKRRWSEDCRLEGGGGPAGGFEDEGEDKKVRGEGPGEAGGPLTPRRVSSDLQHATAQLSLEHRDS
As to conditions: protein: recombinant; tags: N-terminal GST; dsDNA, one strand shown. In short, it runs like this:
as §1

The target of assay [12] is T7, ETV3L (Homo sapiens, UniProt Q6ZN32 1-361).
T7 sequence: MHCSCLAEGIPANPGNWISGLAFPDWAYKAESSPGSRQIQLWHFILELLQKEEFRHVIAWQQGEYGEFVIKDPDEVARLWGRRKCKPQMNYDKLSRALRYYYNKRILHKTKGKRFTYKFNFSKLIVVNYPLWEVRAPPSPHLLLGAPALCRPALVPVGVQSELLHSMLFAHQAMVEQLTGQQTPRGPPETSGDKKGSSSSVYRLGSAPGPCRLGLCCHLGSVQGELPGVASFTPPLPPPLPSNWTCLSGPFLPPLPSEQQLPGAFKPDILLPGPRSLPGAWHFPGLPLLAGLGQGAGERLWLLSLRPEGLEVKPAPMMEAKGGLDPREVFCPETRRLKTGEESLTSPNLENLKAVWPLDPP
As to conditions: protein: recombinant; tags: N-terminal GST; dsDNA, one strand shown. Put shortly: as §1

Assay [13] has as its target T8, ETS2 (Homo sapiens, UniProt P15036 1-469).
T8 sequence: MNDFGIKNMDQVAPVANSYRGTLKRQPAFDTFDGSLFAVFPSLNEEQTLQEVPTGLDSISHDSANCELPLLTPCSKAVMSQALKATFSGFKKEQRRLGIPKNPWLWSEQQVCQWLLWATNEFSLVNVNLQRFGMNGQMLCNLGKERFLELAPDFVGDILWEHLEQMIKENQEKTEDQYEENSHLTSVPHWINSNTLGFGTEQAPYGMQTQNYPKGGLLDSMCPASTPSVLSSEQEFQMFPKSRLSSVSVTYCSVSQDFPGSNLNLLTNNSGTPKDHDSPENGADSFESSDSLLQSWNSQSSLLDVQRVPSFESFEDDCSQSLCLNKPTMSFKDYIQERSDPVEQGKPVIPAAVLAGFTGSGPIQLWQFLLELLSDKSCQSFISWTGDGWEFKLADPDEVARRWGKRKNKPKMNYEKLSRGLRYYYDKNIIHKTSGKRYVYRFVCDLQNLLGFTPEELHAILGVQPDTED
As to conditions: protein: recombinant; tags: N-terminal GST; dsDNA, one strand shown. Put shortly:
as §1

The target in assay [14] is T9, SPDEF (Homo sapiens, UniProt O95238 1-335).
T9 sequence: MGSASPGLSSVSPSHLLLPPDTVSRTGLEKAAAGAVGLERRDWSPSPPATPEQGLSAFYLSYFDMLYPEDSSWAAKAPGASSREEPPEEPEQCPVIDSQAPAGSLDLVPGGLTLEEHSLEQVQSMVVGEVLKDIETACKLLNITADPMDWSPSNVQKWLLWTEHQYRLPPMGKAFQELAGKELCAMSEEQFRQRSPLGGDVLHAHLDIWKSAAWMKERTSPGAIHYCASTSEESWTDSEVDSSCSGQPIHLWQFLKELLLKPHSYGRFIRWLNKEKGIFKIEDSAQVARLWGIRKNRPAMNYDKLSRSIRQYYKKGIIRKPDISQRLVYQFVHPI
As to conditions: protein: recombinant; tags: N-terminal GST; dsDNA, one strand shown. In short, it runs like this:
as §1

Assay [15] deals with T10, ETV7 (Homo sapiens, UniProt Q9Y603 1-341).
T10 sequence: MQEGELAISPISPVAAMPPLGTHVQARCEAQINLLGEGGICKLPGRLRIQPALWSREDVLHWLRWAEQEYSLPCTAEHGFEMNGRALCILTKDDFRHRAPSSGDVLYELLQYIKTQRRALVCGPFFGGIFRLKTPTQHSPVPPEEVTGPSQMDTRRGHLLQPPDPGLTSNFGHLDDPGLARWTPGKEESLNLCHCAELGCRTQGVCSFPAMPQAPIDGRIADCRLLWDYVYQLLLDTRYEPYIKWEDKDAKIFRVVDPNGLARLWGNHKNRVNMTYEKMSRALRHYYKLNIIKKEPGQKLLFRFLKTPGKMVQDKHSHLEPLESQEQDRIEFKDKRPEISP
As to conditions: protein: recombinant; tags: N-terminal GST; dsDNA, one strand shown. Put shortly:
as §1

Assay [16] concerns the target T11, ELF5 (Homo sapiens, UniProt Q9UKW6-2 1-255).
T11 sequence: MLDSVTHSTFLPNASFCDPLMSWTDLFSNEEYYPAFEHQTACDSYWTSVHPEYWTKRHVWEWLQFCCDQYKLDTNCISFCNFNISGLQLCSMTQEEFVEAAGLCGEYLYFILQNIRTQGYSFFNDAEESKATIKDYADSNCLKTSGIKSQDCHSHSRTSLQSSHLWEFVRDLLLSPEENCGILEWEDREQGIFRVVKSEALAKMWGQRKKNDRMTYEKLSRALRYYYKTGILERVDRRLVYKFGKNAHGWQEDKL
The settings on record: protein: recombinant; tags: N-terminal GST; dsDNA, one strand shown. Put shortly: as §1

Assay [17] addresses T12, ETV3 (Homo sapiens, UniProt P41162-2 1-143).
T12 sequence: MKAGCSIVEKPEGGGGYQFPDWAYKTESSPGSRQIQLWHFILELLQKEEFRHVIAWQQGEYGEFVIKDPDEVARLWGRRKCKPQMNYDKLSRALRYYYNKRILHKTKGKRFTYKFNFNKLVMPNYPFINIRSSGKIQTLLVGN
As to conditions: protein: recombinant; tags: N-terminal GST; dsDNA, one strand shown. Put shortly:
as §1

Assay [18] concerns the target ETV6 (Homo sapiens, UniProt P41212 1-452). As to conditions: protein: recombinant; tags: N-terminal GST; dsDNA, one strand shown. Put shortly:
as §1

Chain of CRX (O43186 whole entry): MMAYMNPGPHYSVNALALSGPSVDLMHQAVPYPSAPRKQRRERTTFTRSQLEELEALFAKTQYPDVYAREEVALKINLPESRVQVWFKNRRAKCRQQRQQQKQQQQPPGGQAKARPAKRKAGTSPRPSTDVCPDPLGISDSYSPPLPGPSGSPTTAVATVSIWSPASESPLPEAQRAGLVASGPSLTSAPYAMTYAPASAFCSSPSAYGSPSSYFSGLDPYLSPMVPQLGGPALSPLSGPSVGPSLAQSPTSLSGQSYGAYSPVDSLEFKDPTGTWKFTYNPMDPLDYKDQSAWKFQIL
Chain of ELF4 (Q99607 whole entry): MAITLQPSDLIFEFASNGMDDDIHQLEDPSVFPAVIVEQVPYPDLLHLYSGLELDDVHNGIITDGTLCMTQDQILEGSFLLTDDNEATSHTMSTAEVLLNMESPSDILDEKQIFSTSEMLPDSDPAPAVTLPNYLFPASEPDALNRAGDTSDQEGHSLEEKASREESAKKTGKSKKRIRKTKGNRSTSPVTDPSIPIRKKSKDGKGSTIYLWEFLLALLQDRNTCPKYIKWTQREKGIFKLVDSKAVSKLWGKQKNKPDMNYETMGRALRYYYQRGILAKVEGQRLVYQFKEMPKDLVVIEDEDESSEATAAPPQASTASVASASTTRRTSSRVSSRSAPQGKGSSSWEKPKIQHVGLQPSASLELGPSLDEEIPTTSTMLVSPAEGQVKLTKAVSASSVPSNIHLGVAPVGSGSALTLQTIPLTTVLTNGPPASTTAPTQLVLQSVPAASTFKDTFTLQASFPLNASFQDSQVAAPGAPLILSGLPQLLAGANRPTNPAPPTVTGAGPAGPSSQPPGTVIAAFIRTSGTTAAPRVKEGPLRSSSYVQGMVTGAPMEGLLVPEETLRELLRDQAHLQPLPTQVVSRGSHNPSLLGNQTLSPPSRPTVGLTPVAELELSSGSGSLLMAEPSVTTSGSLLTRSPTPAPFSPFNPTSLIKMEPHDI
Chain of ETV6 (P41212 whole entry): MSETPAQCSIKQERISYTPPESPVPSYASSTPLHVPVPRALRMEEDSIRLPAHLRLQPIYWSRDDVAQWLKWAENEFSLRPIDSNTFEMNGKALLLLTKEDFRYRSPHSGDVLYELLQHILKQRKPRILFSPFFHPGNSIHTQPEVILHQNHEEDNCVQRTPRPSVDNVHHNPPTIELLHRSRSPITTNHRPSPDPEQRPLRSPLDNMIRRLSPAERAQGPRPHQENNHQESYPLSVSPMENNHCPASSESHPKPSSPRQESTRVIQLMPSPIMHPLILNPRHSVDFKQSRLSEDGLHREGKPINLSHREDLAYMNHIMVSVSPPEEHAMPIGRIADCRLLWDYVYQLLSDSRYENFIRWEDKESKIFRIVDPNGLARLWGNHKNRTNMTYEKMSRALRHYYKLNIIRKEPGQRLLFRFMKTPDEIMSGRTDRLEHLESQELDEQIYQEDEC
Chain of ETV1 (P50549 whole entry): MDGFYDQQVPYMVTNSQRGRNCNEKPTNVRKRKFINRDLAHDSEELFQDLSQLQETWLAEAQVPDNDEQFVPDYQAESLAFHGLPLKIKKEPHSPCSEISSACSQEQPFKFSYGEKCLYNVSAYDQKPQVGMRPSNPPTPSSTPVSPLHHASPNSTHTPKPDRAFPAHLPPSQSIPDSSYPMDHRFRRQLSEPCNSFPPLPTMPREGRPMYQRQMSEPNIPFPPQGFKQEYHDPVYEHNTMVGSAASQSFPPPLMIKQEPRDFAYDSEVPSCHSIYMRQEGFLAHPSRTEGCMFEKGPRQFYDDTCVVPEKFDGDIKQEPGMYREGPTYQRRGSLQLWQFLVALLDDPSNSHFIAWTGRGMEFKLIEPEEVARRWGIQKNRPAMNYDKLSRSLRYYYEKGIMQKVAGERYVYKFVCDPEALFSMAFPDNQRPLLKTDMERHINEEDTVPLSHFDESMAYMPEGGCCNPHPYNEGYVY
Chain of ETV5 (P41161 whole entry): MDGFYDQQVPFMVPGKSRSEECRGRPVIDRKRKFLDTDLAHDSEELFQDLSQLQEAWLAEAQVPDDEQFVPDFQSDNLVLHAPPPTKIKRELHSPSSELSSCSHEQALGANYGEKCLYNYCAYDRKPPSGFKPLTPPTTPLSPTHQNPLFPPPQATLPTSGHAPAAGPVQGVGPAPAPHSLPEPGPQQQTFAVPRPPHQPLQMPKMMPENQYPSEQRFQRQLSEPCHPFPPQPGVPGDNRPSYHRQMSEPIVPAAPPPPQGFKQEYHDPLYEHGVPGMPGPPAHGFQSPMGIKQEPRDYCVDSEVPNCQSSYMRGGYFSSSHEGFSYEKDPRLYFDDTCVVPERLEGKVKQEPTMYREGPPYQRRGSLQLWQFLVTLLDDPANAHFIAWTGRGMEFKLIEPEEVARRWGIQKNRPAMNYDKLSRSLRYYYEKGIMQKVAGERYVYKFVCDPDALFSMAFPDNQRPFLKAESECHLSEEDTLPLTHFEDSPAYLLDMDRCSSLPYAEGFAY
Chain of HSF1 (Q00613 whole entry): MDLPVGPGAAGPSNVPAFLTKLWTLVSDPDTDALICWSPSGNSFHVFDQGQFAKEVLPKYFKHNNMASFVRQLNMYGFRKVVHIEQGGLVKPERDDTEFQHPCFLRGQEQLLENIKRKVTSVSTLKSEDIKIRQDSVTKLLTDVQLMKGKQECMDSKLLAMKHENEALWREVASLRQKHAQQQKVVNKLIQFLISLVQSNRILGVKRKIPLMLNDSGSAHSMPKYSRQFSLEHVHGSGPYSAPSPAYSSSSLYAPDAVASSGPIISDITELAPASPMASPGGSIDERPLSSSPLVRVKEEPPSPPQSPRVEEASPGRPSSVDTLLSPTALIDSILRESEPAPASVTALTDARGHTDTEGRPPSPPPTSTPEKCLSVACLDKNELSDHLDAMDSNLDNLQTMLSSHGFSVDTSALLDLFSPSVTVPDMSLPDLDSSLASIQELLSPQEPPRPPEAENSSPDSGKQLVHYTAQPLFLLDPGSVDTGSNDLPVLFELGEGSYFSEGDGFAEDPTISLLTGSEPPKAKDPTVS

For CTACGC, the binding signal in [1] is 1.62 fold enrichment (6-mer frequency, TF over GST control); in assay [2] it was 1.6 fold enrichment (6-mer frequency, TF over GST control); in [3] it was 1.39 fold enrichment (6-mer frequency, TF over GST control); in assay [4], 1.36 fold enrichment (6-mer frequency, TF over GST control); in assay [5], 1.51 fold enrichment (6-mer frequency, TF over GST control); in assay [6] it was 1.6 fold enrichment (6-mer frequency, TF over GST control). For the same sequence, the binding signal was 1.57 fold enrichment (6-mer frequency, TF over GST control) in assay [7]; 1.57 fold enrichment (6-mer frequency, TF over GST control) in assay [8]; 1.38 fold enrichment (6-mer frequency, TF over GST control) in assay [9]; 1.55 fold enrichment (6-mer frequency, TF over GST control) in assay [10]; 1.72 fold enrichment (6-mer frequency, TF over GST control) in assay [11]; 1.5 fold enrichment (6-mer frequency, TF over GST control) in [12]. For the same sequence, the binding signal was 1.59 fold enrichment (6-mer frequency, TF over GST control) in assay [13]; 1.56 fold enrichment (6-mer frequency, TF over GST control) in [14]; 1.42 fold enrichment (6-mer frequency, TF over GST control) in assay [15]; 1.49 fold enrichment (6-mer frequency, TF over GST control) in assay [16]; 1.59 fold enrichment (6-mer frequency, TF over GST control) in assay [17]; 1.64 fold enrichment (6-mer frequency, TF over GST control) in assay [18].
